# Measurements reported in PubChem BioAssay.
# Where “and” joins values, the source holds several entries; their conditions need not be identical. Identical values can stand only once. Calls of active or inactive are those of the source.
# Experiments:
# [1] = binders of probe aFSTL3 on microarray, primary screen, stem cell growth factor project, biochemical, small-molecule microarray, fluorescence 635/667 (AID 1064); conditions: higher = more signal;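 also: measures binding of the biotinylated anti-FSTL3 antibody to printed compounds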
# [2] = binders from COS7 lysate, DM2A8 probe, primary screen, torsin A project, cell lysate, small-molecule microarray, fluorescence 635/667 (AID 1065); conditions: higher = more signal, COS7 lysate expressing mutant human TOR1A
# [3] = binders of probe aFGF2 on microarray, primary screen, stem cell growth factor project, biochemical, small-molecule microarray, fluorescence 635/667 (AID 1067); conditions: higher = more signal;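 also: measures binding of biotinylated aFGF2 protein to printed compounds on slides; z-score merges feature fluorescence and signal-to-noise across triplicate slides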
# [4] = binders of probe aFGF10 on microarray, primary screen, stem cell growth factor project, biochemical, small-molecule microarray, fluorescence 635/667 (AID 1071); conditions: higher = more signal;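 also: score merges 667 nm spot intensity and signal to noise from triplicate slides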
# [5] = target: Neurogenic locus notch homolog protein 2 (Homo sapiens) (UniProt Q04721); experiment: Notch2 binders on small-molecule microarrays, primary screen, biochemical, small-molecule microarray, 635 nm fluorescence, stem cell growth factors (AID 1073); conditions: Notch2 binding, higher = more signal
# [6] = target: Pro-neuregulin-1, membrane-bound isoform (Homo sapiens) (UniProt Q02297); experiment: NRG1 binders on small-molecule microarrays, primary screen, psychiatric disease protein project, biochemical, small-molecule microarray, fluorescence 635/667 (AID 1075); conditions: NRG1 binding, 635 nm fluorescence, higher = more signal;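 also: score combines 667 nm spot fluorescence with signal to noise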
# [7] = tested on: Neuregulin-1 EGF-like domain; experiment: binders of neuregulin-1 EGF-like domain, primary screen, biochemical, small-molecule microarray, 635 nm fluorescence (AID 1081); conditions: small-molecule microarray binding, higher = more signal;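 also: binding of the protein to compounds printed on small-molecule microarray slides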
# [8] = FRG1 promoter luciferase signal modulators, primary screen, FRG1 inhibition for FSHD, cell-based, C2C12 myotubes, firefly/Renilla luciferase, luminescence (AID 1084); conditions: higher = more signal, called active from +8 up or from −8 down
# [9] = binders of probe aFST on microarray, primary screen, stem cell growth factor project, biochemical, small-molecule microarray, fluorescence 635/667 (AID 1086); conditions: higher = more signal;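 also: score merges 667 nm fluorescence with signal-to-noise of each printed compound spot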
# [10] = binders of probe aHhip on microarray, primary screen, stem cell growth factor project, biochemical, small-molecule microarray, fluorescence 635/667 (AID 1087); conditions: higher = more signal;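 also: score merges spot fluorescence at 667nm with spot signal to noise ratio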
# Sequence of Neurogenic locus notch homolog protein 2 (Homo sapiens) (Q04721 whole entry, looked up, canonical isoform): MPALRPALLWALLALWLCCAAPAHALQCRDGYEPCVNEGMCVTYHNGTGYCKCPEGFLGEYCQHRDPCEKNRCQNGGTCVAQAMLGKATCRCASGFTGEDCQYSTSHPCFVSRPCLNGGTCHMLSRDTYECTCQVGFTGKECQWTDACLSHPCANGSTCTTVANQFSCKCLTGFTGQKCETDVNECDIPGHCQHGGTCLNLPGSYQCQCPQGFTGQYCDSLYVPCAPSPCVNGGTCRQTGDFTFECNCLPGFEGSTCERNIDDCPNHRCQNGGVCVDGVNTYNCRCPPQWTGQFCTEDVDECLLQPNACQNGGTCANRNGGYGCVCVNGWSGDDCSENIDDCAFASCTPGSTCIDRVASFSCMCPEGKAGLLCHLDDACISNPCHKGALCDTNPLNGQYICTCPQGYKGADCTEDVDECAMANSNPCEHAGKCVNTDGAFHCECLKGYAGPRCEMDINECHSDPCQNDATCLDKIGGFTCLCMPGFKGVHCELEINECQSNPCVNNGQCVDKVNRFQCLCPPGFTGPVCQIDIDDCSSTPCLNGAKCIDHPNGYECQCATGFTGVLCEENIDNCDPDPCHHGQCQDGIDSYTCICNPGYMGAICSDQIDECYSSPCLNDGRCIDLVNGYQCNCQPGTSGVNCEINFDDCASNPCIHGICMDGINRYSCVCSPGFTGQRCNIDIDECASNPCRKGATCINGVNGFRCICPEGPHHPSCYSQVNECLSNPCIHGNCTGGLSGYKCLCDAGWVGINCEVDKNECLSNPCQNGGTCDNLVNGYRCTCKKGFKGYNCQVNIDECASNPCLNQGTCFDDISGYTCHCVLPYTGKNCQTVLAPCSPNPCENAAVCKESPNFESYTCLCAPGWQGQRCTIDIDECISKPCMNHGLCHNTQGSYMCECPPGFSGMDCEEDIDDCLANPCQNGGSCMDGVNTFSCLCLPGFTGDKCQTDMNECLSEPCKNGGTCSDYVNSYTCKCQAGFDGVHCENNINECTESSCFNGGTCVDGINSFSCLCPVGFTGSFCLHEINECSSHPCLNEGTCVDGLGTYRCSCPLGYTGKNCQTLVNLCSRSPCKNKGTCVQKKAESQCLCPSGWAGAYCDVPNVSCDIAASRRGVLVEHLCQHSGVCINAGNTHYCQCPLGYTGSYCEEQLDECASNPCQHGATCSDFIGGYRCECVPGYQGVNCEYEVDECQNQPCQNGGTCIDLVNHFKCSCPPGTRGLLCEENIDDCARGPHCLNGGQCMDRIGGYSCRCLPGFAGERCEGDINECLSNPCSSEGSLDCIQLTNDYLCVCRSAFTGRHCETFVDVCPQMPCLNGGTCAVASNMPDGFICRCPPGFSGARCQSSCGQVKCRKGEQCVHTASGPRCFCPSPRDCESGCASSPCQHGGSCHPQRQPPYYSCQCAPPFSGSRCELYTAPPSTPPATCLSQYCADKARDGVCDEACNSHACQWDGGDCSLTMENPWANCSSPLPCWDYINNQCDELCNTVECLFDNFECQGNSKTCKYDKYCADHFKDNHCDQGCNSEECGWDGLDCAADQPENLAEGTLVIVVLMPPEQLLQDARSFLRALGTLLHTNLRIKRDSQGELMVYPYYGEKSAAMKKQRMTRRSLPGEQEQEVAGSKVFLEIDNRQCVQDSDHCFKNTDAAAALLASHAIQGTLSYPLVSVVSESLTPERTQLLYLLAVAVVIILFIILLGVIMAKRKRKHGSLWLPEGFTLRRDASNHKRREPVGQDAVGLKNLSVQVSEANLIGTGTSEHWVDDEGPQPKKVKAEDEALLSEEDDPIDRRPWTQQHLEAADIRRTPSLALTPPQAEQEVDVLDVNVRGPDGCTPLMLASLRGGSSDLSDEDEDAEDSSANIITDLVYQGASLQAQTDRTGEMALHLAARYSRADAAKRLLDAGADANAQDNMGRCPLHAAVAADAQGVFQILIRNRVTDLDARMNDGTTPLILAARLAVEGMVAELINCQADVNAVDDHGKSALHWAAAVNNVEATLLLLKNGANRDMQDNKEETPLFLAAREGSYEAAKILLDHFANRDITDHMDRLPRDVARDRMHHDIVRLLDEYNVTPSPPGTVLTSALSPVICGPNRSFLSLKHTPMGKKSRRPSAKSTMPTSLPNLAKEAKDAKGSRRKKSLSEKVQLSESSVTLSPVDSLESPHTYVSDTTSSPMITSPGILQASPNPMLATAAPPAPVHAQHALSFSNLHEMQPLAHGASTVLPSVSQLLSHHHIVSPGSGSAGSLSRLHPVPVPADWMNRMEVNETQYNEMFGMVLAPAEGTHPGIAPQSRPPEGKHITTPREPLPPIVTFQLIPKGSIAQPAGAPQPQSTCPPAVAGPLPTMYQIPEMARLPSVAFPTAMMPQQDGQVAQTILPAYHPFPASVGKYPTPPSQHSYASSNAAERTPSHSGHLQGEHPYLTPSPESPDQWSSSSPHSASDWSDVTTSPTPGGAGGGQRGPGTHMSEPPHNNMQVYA
# Sequence of Pro-neuregulin-1, membrane-bound isoform (Homo sapiens) (Q02297 whole entry, looked up, the tested form may be a part, canonical isoform): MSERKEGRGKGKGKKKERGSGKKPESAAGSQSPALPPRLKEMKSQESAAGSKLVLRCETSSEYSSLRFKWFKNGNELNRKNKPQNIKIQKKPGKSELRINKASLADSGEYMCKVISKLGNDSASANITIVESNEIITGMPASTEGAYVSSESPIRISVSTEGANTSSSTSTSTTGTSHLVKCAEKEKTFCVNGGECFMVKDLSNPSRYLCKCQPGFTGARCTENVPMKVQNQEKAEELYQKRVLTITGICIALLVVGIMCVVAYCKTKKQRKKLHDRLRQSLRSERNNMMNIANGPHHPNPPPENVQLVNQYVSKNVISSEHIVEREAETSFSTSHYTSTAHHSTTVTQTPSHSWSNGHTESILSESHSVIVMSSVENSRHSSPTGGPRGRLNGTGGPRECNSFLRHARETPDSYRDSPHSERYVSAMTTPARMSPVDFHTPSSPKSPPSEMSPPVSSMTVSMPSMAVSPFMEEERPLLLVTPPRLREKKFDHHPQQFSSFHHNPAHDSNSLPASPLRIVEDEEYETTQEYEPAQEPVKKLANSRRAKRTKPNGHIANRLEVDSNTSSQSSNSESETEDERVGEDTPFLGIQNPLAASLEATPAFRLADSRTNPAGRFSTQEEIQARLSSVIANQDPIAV
Compound,composite z-score [1],composite z-score [2],composite z-score [3],composite z-score [4],composite z-score [5],composite z-score [6],composite z-score [7],z-score [8],composite z-score [9],composite z-score [10]
C[N+](C)(C)CCCCCCNC(=O)[C@@H]1C[C@@H]2C(=O)N[C@@H](CCCC[N+](C)(C)C)C(=O)N2[C@@H]1c1ccc(O)cc1,0.245 and -0.175,0.0279 and -0.0321,-0.12 and -0.181,0.0015 and -0.155,-0.423 and -0.213,0.142 and 1.11,1.35 and 1.36,0.403 (inactive) and 2.73 (inactive),-0.12 and -0.0447,-0.206 and -0.266
CCOC(=O)C[C@H]1[C@H](OC(=O)c2ccccc2-c2ccccc2)[C@@H](NC(=O)c2ccccc2)c2cc(OCCCO)ccc2N1C(=O)c1ccc2ccccc2n1,-0.0767 and -0.127,0.455 and 0.0871,0.0047 and -0.094,0.507 and 0.191,0.708 and 0.964,-0.106 and 0.749,0.738 and 0.565,-0.129 (inactive) and -0.113 (inactive),0.214 and 0.306,0.347 and -0.0994
C=C[C@H](C)[C@H](O)c1ccc(O)c2ccccc12,0.101 and 0.398,0.848 and -0.282,-0.144 and -0.0541,-0.737 and -0.0937,-1.43 and -0.16,-0.532 and -0.889,0.316 and -0.53,-0.891 (inactive) and -0.971 (inactive),-1.03 and -0.735,-0.12 and -0.0994
COC(=O)[C@@]1(Cc2ccccc2)[C@H]2c3cc(C(=O)N(C)C)n(C[C@H](O)CO)c3C[C@H]2CN1C(=O)c1ccccc1,0.323 and 0.439,-0.347 and 0.188,0.0002 and -0.0065,0.122 and 0.158,1.15 and 1.53,2.1 and 2.01,1.47 and 1.03,1.92 (inactive) and 0.827 (inactive),0.606 and 0.955,0.174 and 0.192
C[C@@H]1CC[C@@H](C(=O)O)N[C@H]1c1ccc(-c2ccco2)cc1,-0.462,0.712,-0.0502,0.422,0.571,0.486,0.811,0.0786 (inactive),0.583,-0.0173
CO[C@H]1COC(=O)CC=C[C@@H](C)COC(=O)[C@@H](OCc2ccccc2)C=C[C@@H]1C,-0.773,1.86,-0.213,-0.68,-1.02,-0.212,1.14,-0.971 (inactive),-0.28,-0.0994
C=CCN(C(=O)C(c1cccs1)N(C(=O)/C=C\C(=O)O)c1ccc(CCO)cc1)c1ccc(OC)cc1 (stereo not given),0.862 and 1.92,-0.812 and -1.02,-0.236 and -0.312,-1.73 and -1.74,-1.21 and -2.49,0.017 and -1.66,0.877 and -1.46,0.253 (inactive) and 0.243 (inactive),-0.889 and -1.13,-0.134 and -0.204
C[N+](C)(C)CCCCNC(=O)[C@H]1C[C@H]2C(=O)N[C@@H](CCCC[N+](C)(C)C)C(=O)N2[C@H]1c1cccc(OCCO)c1,-0.0665 and -0.363,-0.422 and 1.12,-0.0744 and -0.149,1.24 and 0.967,-0.0613 and 0.622,1.24 and 0.211,0.973 and 1.38,-0.194 (inactive) and -0.269 (inactive),0.613 and 0.743,0.142 and -0.41
CCOC(=O)[C@H](Cc1ccccc1)NC(=O)CCC1CC(OC(=O)NCc2cccc3ccccc23)CC2(CCCC(COC(=O)NCCCN3CCCC3=O)O2)O1 (stereo not given in full),-0.511,0.221,-0.107,0.122,1.1,0.412,0.783,-0.81 (inactive),0.249,-0.0994
CCCNC(=O)OC[C@H]1O[C@H](CCON=C(C)CCC(=O)OC[C@H]2O[C@H](C#Cc3ccccc3)C=C[C@@H]2Oc2ccc(C)cc2)C=C[C@@H]1Oc1ccc(OC)cc1,0.0836,-0.115,-0.124,-0.187,-0.0132,-0.21,-0.861,0.751 (inactive),-0.244,1.27
CCOC(=O)c1ccc(NC(=O)O[C@H]2[C@H](OC(=O)Nc3ccccc3)[C@@H](OC(=O)Nc3ccccc3)[C@@H](OC)O[C@@H]2CO)cc1,0.181 and 0.179,0.791 and 0.936,0.211 and 0.164,1.01 and 1.18,1.59 and 1.44,1.46 and 1.3,1.33 and 1.43,1.13 (inactive) and 0.183 (inactive),1.29 and 1.2,0.167 and 0.24
C[N+](C)(C)CCCCCCNC(=O)[C@H]1C[C@H]2C(=O)N[C@@H](CCCC[N+](C)(C)C)C(=O)N2[C@H]1c1cccc(OCCO)c1,-0.54 and 1.52,0.5 and 0.444,-0.0546 and 0.0108,-0.232 and 0.0517,-0.004 and -0.276,0.55 and -0.353,1.2 and 1.47,3.98 (inactive) and 3.53 (inactive),0.469 and 0.696,-0.293 and 0.535
CO[C@@H]1COC(=O)[C@H](Cc2ccccc2)NC(=O)CC=C[C@@H](C)[C@H](OC)COC(=O)[C@@H](C)NC(=O)CC=C[C@H]1C,-0.501 and -1.33,1.23 and 0.603,-0.132 and -0.168,0.0044 and 0.401,-0.223 and -0.012,-0.258 and -0.159,0.383 and 0.284,0.361 (inactive) and -0.178 (inactive),0.409 and -0.084,0.154 and -0.271
C=CCN(C(=O)C1N(CCCCCCO)C(=O)C2C(C(=O)O)C3C=CC21O3)C(C)(C)C (stereo not given),0.619 and 0.997,-1.01 and -1.12,-0.159 and -0.313,-1.58 and -1.55,-1.01 and -1.71,1.07 and -0.354,-0.192 and 0.886,3.01 (inactive) and 0.174 (inactive),-0.492 and -1.5,-0.169 and 0.0373
CCOC(=O)c1ccc(NC(=O)O[C@H]2[C@H](OC(=O)Nc3ccccc3)[C@H](OC(=O)Nc3ccccc3)[C@@H](OC)O[C@@H]2CO)cc1,0.496 and 0.0126,1.19 and 1.58,0.171 and 0.0495,1.2 and 0.986,1.44 and 0.73,1.68 and 1.8,1.3 and 1.35,0.822 (inactive) and -1.03 (inactive),1.18 and 0.937,-0.24 and -0.141
C=CCN(CCCC)C(=O)C(c1cccs1)N(C(=O)/C=C\C(=O)O)c1c(Cl)cccc1CO (stereo not given),1.46 and 0.323,-1.19 and -0.707,-0.288 and -0.203,-1.27 and -1.8,-1.97 and -1.39,-1.26 and -0.533,-0.751 and 0.176,-0.165 (inactive) and -0.332 (inactive),-1.94 and -0.684,0.679 and -0.409
CCCNC(=O)OC[C@H]1O[C@H](CCON=C(C)CCN2CCc3nc(-c4ccccc4)c(-c4ccccc4)cc3C2)C=C[C@@H]1Oc1ccc(OC)cc1,-0.369,0.0379,-0.116,0.118,-0.247,0.48,0.524,0.198 (inactive),0.142,-0.0994
C=CCN(C(=O)C(c1cccs1)N(C(=O)/C=C\C(=O)O)c1c(Cl)cccc1CO)c1ccc(OC)cc1 (stereo not given),1.98 and 1.01,-0.781 and -0.551,-0.228 and -0.0608,-1.56 and -0.737,-1.87 and -1.28,1.04 and -0.796,0.782 and 0.0793,0.284 (inactive) and 0.649 (inactive),-1 and -0.362,-0.164 and -0.229
C=CCN(CCCCC)C(=O)C(c1cccs1)N(CCOCCO)C(=O)/C=C\C(=O)O (stereo not given),-0.192 and 0.0796,0.185 and -1.07,-0.157 and -0.113,-1.26 and -0.317,-1.84 and -1.41,-0.661 and -0.969,-0.196 and -0.609,0.874 (inactive) and 1.45 (inactive),-1.48 and -0.675,-0.0922 and -0.41
O=C1[C@H]2[C@H]3[C@H](O)[C@H](O)CC(=NOCc4ccccc4)[C@H]3CC[C@H]2C(=O)N1Cc1ccccc1,-0.51,0.887,-0.109,0.186,0.189,-0.226,-0.263,0.224 (inactive),0.223,-0.274
C=CCN(C(=O)C1N(CCOCCO)C(=O)C2C(C(=O)O)C3C=CC21O3)c1ccc(OC)cc1 (stereo not given),1.11 and 1.65,-1.59 and -1.21,-0.184 and -0.254,-0.719 and -1.97,-2.35 and -1.84,0.555 and 2.07,0.328 and 0.86,-0.408 (inactive) and -0.715 (inactive),-0.654 and -0.932,-0.581 and -0.349
Cc1ccc(S(=O)(=O)N[C@@H]2COC(=O)CC=C[C@@H](C)[C@@H]3C=C[C@H](O)[C@@H](COC(=O)CC=C[C@H]2C)O3)cc1,-0.534 and -0.776,1.1 and 0.792,-0.131 and -0.175,0.0127 and 0.11,-0.557 and 0.111,-0.22 and -0.195,0.0077 and 0.324,0.132 (inactive) and 0.646 (inactive),0.101 and 0.0406,0.0243 and -0.26
C=C[C@@H](C)[C@@H](O)c1ccc(OCCO)cc1,1.01 and 0.0727,-1.44 and -0.971,-0.232 and -0.273,-1.47 and -1.27,-1.86 and -1.3,-0.408 and -0.496,-0.477 and -0.674,4.33 (inactive) and 1.84 (inactive),-1.9 and -0.848,-0.242 and -0.644
CC(C)=CCCC(C)=CCON=C1C[C@@H](O)[C@@H](O)[C@@H]2[C@@H]3C(=O)N([C@@H](C)c4ccccc4)C(=O)[C@@H]3CC[C@H]12,-0.372,0.384,-0.044,0.573,0.744,1.13,0.751,-0.763 (inactive),0.503,0.0627
C=CCN(CCCCC)C(=O)C1N(C(C)(C)CO)C(=O)C2C(C(=O)O)C3C=CC21O3 (stereo not given),0.215 and 0.754,-0.806 and -0.866,-0.223 and -0.193,-1.26 and -2.17,-1.64 and -2.02,-0.729 and 1.18,-0.369 and -0.726,0.521 (inactive) and 1.02 (inactive),-2.01 and -0.558,-0.261 and 0.0274
C=C[C@H](OC)[C@@H](O)c1ccc(O)c(F)c1,1.25 and 1.29,-0.903 and -2.05,-0.116 and -0.247,-0.458 and -0.0501,-2.17 and -1.38,-0.527 and -1.01,-0.0988 and 0.736,0.537 (inactive) and -0.0808 (inactive),-1.08 and -1.54,-0.213 and -0.314
COC(=O)C1=C(C)N(Cc2ccccc2)[C@]23O[C@](C(=O)OC)(C(=O)N2[C@@H]1c1ccccc1)[C@H]1CCCC(=O)[C@H]13,0.0353 and -0.148,0.383 and 1.06,-0.0333 and -0.0507,0.513 and 0.359,1.15 and 0.327,1.21 and -0.23,0.636 and -0.133,-1.02 (inactive) and 0.357 (inactive),0.395 and 0.0869,0.186 and -0.236
Cc1cc2c(nc1C)CCCN2CC(O)CN1CCCc2nc(-c3ccc(Br)cc3)ccc21 (stereo not given),0.738 and 1.41,0.694 and 0.644,0.115 and 0.363,0.902 and 0.602,1.15 and 1.39,1.56 and 1.11,1.16 and 1.11,4.83 (inactive) and 2.39 (inactive),0.916 and 0.891,0.968 and 2.11
